Assay [1] in a line: Quantitative High-Throughput drug screen in 47 multiple myeloma cell lines against the NCATS MIPE library collection: JIM1_ECACC cell viability assay (AID 1918964). To be noted: JIM1 myeloma viability, CellTiter-Glo ATP luminescence, 48 h; series mostly up to 45.8 µM. In a few lines:
(§1)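 Myeloma cell lines, 500 cells per well, exposed to MIPE 4.0 library compounds for 48 h at 37C, 5% CO2. Viability from ATP by CellTiter-Glo luminescence; normalised to DMSO (100%) and media-only (0%) wells.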

Assay [2] in a line: Quantitative High-Throughput drug screen in 47 multiple myeloma cell lines against the NCATS MIPE library collection: INA6_PLB cell viability assay (AID 1918965; note: nearly all actives have a fitted effect of over 55% in size). To be noted: INA6 myeloma viability, CellTiter-Glo ATP luminescence, 48 h; series mostly up to 45.8 µM. In a few lines:
(§2)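 Inhibition of cell viability is measured here. Each line was plated at 500 cells per well, treated with MIPE 4.0 drugs, kept 48 hours at 37C, then assayed for ATP content by CellTiter-Glo luminescence.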
In general terms: In ATP-based viability assays light output follows the ATP content of the culture.

A short description of assay [3]: Quantitative High-Throughput drug screen in 47 multiple myeloma cell lines against the NCATS MIPE library collection: KMS27_JCRB cell viability assay (AID 1918970). Note: nearly all actives have a fitted effect of over 30% in size. To be noted: KMS27 myeloma cells, CellTiter-Glo ATP viability, 48 h; series mostly up to 45.8 µM. In a few lines: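 KMS27_JCRB myeloma cells, 500 per well, exposed 48 h at 37 C, 5% CO2 to MIPE 4.0 compounds. Viability from ATP by CellTiter-Glo luminescence, normalized to DMSO (100%) and medium-only (0%) wells.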

The nature of assay [4]: Quantitative High-Throughput drug screen in 47 multiple myeloma cell lines against the NCATS MIPE library collection: KMS12PE_JCRB cell viability assay (AID 1918972). Note: nearly all actives have a fitted effect of over 30% in size. To be noted: KMS12PE myeloma viability, CellTiter-Glo ATP, 48 h; series mostly up to 45.8 µM. In a few lines:
as §2

Assay [5] in a line: Quantitative High-Throughput drug screen in 47 multiple myeloma cell lines against the NCATS MIPE library collection: Karpas25_ECACC cell viability assay (AID 1918968; note: nearly all actives have a fitted effect of over 35% in size). To be noted: Karpas25 myeloma viability, CellTiter-Glo ATP, 48 h; series mostly up to 45.8 µM. In a few lines: as §1
Assay [6] is described as follows: Quantitative High-Throughput drug screen in 47 multiple myeloma cell lines against the NCATS MIPE library collection: KMS20_JCRB cell viability assay (AID 1918973). Note: nearly all actives have a fitted effect of over 45% in size. To be noted: CellTiter-Glo ATP, 48 h; series mostly up to 45.8 µM. In a few lines: as §1
A short description of assay [7]: Quantitative High-Throughput drug screen in 47 multiple myeloma cell lines against the NCATS MIPE library collection: JJN3_DSMZ cell viability assay (AID 1918966; note: nearly all actives have a fitted effect of over 50% in size). To be noted: JJN3 myeloma cells viability, CellTiter-Glo ATP, 48 h; series mostly up to 45.8 µM. In a few lines:
as §1

Assay [8] in a line: Quantitative High-Throughput drug screen in 47 multiple myeloma cell lines against the NCATS MIPE library collection: H1112_PLB cell viability assay (AID 1918967; note: nearly all actives have a fitted effect of over 30% in size). To be noted: H1112 myeloma cells viability, ATP luminescence, 48 h; series mostly up to 45.8 µM. In a few lines:
as §1

The nature of assay [9]: Quantitative High-Throughput drug screen in 47 multiple myeloma cell lines against the NCATS MIPE library collection: KMS12BM_JCRB cell viability assay (AID 1918971). Note: nearly all actives have a fitted effect of over 35% in size. To be noted: KMS12BM myeloma viability, CellTiter-Glo ATP, 48 h; series mostly up to 45.8 µM. In a few lines:
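We plated 500 myeloma cells per well, pinned in MIPE 4.0 compounds, and incubated for 48 hours at 37C. ATP was then quantified with CellTiter-Glo, with DMSO and media-only wells defining 100% and 0%.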

Where “and” joins values, the source holds several entries; their conditions need not be identical. Equal values may be shown once. Results filed as inconclusive are left out. Calls of active or inactive are those of the source. Calls come from the whole dose curve; as a rule, active = well fitted cell-killing curve with a large enough effect; inconclusive = small, poorly fitted or top-dose-only effect, or effect the other way; inactive = no such curve, though single readings can be large or run the other way.

Potency data for 26 compounds are collected here from PubChem BioAssay (NCATS).
Potency is the fitted concentration of half-maximal effect.

With `CCn1c(-c2nonc2N)nc2cnc(Oc3cccc(NC(=O)c4ccc(OCCN5CCOCC5)cc4)c3)cc21`, the Potency in assay [1] was 5.9 µM (active); in [2], 2.64 µM (active); in assay [3], 8.33 µM (active); in assay [4], 5.9 µM (active).
`O=c1[nH]c(-c2ccc(C(F)(F)F)cc2)nc2c1CSCC2`: the Potency entry in [1], in assay [3], in assay [4] and in assay [6] was “inactive” in each case. The Potency in [5] is 18.7 µM (active).
As for `Cc1cc(Nc2nc(N[C@@H](C)c3ncc(F)cn3)ncc2Cl)n[nH]1`, the results for the Potency in [2], in assay [7] and in assay [8] were 5.26 µM (active), 18.7 µM (active) and 3.32 µM (active), respectively.
Consider `CCN(CC)CCCC(C)Nc1ccnc2cc(Cl)ccc12` (stereo not given), for which the Potency entry in assay [1], in assay [7], in [8] and in [9] was “inactive” in each case. Moreover, the Potency in assay [4] is 1.66 µM (active).
For the compound `CC(C=CC1=C(C)CCCC1(C)C)=CC=CC(C)=CC(=O)O`, the Potency in [2] was 14.8 µM (active) and 5.9 µM (active); in assay [7], 5.9 µM (active) and 1.66 µM (active); in assay [8], 14.8 µM (active) and 11.8 µM (active); in [5] it was 16.6 µM (active) and 18.7 µM (active).
Regarding `Cc1cc2c(F)c(Oc3ncnn4cc(OC[C@@H](C)O)c(C)c34)ccc2[nH]1`, the Potency entry in [1] and in assay [4] was “inactive” each time. For the same compound, in [2], the Potency was 18.7 µM (active).
Turning to `Cc1cnc(NC(=O)C2=C(O)c3ccccc3S(=O)(=O)N2C)s1`, the Potency result in assay [1], in [7], in [8], in assay [5] and in [9] was “inactive” throughout.
Consider `O=c1[nH]cnc2[nH]ncc12`, for which the Potency result in [1], in assay [8], in assay [5], in assay [3] and in assay [6] was “inactive” in each case.
Regarding `CCc1cncnc1N1CCN(Cc2nc3ccc(C(F)(F)F)cc3[nH]2)CC1`, the Potency result in assay [1] is “inactive”. Moreover, the Potency in assay [2] was 10.5 µM (active); in assay [3], 7.43 µM (active); in [9], 14.8 µM (active); in assay [4], 2.09 µM (active).
With `NC[C@H](O)c1ccc(O)c(O)c1`, the Potency result in assay [1], in [8], in assay [3] and in assay [4] was “inactive” throughout. For the same compound, the figures for the Potency in [7] and in assay [9] were 4.18 µM (active) and 20.9 µM (active), respectively.
Turning to `CCCCCCCc1ccc(CCc2cccc(O)c2C(=O)O)cc1`, the Potency entry in assay [1] and in assay [4] was “inactive” in each case. The Potency was 20.9 µM (active) in assay [5] and 0.332 µM (active) in assay [9].
Consider `O=C1CCc2cc(OCCCCc3nnnn3C3CCCCC3)ccc2N1`, for which the Potency entry in assay [1] and in [4] was “inactive” each time.
With `Cc1cc(C=c2sc3nc4ccccc4n3c2=O)c(C)n1-c1ccccc1`, the Potency entry in [1], in assay [8], in assay [3] and in assay [4] was “inactive” in each case. Further, the Potency in assay [7] was 4.18 µM (active).
For the compound `CCOC(=O)N1CCC(=C2c3ccc(Cl)cc3CCc3cccnc32)CC1`, the Potency entry in [1], in assay [8], in assay [5] and in [4] was “inactive” throughout. For the same compound, the Potency in assay [9] is 23.5 µM (active).
`O=c1n(CCCN2CCN(c3cccc(Cl)c3)CC2)nc2ccccn12`: the Potency entry in assay [1], in assay [8], in assay [3] and in assay [6] was “inactive” in each case.
Take `Clc1ccc(Nc2nnc(Cc3ccncc3)c3ccccc23)cc1`: the Potency entry in assay [1], in [3] and in assay [4] was “inactive” each time. Moreover, the Potency in [2] was 16.6 µM (active); in assay [9], 20.9 µM (active).
For the compound `Cc1n[nH]c(C)c1Cc1sc2c(c1C(=O)N1C[C@H](O)CO1)c(=O)n(C)c(=O)n2CC(C)C`, the Potency result in assay [1] and in assay [8] was “inactive” in each case. Besides, in [9], the Potency is 2.64 µM (active).
Take `O=c1ncn2nc(Sc3ccc(F)cc3F)ccc2c1-c1c(Cl)cccc1Cl`: in [1], the Potency entry was “inactive”. In addition, the Potency is 4.18 µM (active) in [2], 14.8 µM (active) in assay [5], 18.7 µM (active) in [3] and 18.7 µM (active) in assay [9].
For the compound `CC(=O)NC(C)c1ccc(Oc2ccc(OC(C)C)cc2)cc1` (stereo not given), in [1], the Potency entry is “inactive”. Also, the Potency in assay [7] was 16.6 µM (active); in [8] it was 2.96 µM (active); in assay [5] it was 3.72 µM (active); in assay [9] it was 13.2 µM (active); in [4], 5.9 µM (active).
Consider `Cc1ccnc(NS(=O)(=O)c2ccc(NC(=O)Nc3ccc(S(=O)(=O)Nc4nccc(C)n4)cc3)cc2)n1`, for which the Potency is 16.6 µM (active) in [1], 20.9 µM (active) in [3], 6.62 µM (active) in assay [9] and 20.9 µM (active) in [4]. For the same compound, in assay [8], the Potency result was “inactive”.
As to `OC[C@H](Cc1ccccc1)Nc1nc(Oc2ccc3c(c2)CCC3)nc2c1ncn2Cc1ccc(-c2ccccc2)cc1`, the Potency entry in [1] and in assay [4] was “inactive” in each case.
In the case of `CC(C[N+](C)(C)C)OC(N)=O` (stereo not given), the Potency result in assay [1], in assay [2], in assay [8] and in assay [4] was “inactive” throughout.
For `OC(CCN1CCCCC1)(c1ccccc1)C1CC2C=CC1C2` (stereo not given), the Potency entry in [1], in assay [8], in assay [5] and in assay [4] was “inactive” each time.
Consider `CCCc1nc2c(C)cc(-c3nc4ccccc4n3C)cc2n1Cc1ccc(-c2ccccc2C(=O)O)cc1`, for which the figures for the Potency in assay [1] and in [3] were 0.0026 µM (active) and 4.18 µM (active), respectively. In addition, the Potency entry in [8], in assay [5] and in assay [9] was “inactive” in each case.
As to `CCCn1c(=O)c2[nH]c(C34CC5CC3C[C@@H](C5)C4)nc2n(CCC)c1=O`, the Potency result in assay [2], in assay [8] and in assay [5] was “inactive” each time. Further, the Potency in assay [7] is 13.2 µM (active).
For the compound `COc1cc2nccc(Oc3ccc(NC(=O)NC4CC4)c(Cl)c3)c2cc1C(N)=O`, the Potency is 16.6 µM (active) in [2]; 1.48 µM (active) in assay [7]; 2.96 µM (active) in assay [8]; 3.32 µM (active) in [3]; 5.9 µM (active) in assay [9]; 0.833 µM (active) in assay [4]. In assay [6], the Potency was 13.2 µM (active).
